{
  "source": "PubChem BioAssay (NCI)",
  "note": "Several values for one entry are separate records, joined by “and”; a condition that tells them apart may be missing. Identical values can stand only once. Compounds without any hit were thinned out: in the full panel of roughly 83,000, 20% have a hit.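 Method: cells in 96-well plates; compound added at one concentration; 48 h incubation; percent growth measured; values under 10 scored active.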 Activity calls are given as the source filed them.",
  "data": [
    {"test_system": "MDA-MB-468 breast", "assay": "NCI-60 one-dose screen, 48 h (100 = growth as untreated, 0 = no growth, -100 = all killed)", "details": "10 µM unless noted", "values": [
      {"smiles": "COC(=O)C1=CCCN(C)C1", "growth": "105% (inactive) and 92.8% (inactive)"},
      {"smiles": "CC(C)(N)Cc1ccccc1", "growth": "114% (inactive)"},
      {"smiles": "N#CC(C#N)=Cc1cccc(F)c1", "growth": "109% (inactive)"},
      {"smiles": "O=C1CCC(=O)N1SC(Cl)(Cl)Cl", "growth": "116% (inactive)"},
      {"smiles": "C[CH2][Pb]([CH2]C)([CH2]C)[O]C(=O)c1ccc(N)cc1", "growth": "-11.9% (active)"},
      {"smiles": "O=C=Nc1ccc(Br)cc1", "growth": "83.1% (inactive)"},
      {"smiles": "COP(=S)(OC)Oc1ccc(SC)c(C)c1", "growth": "108% (inactive)"},
      {"smiles": "COC(=O)CCc1c[nH]c2ccc(N(CCCl)CCCl)cc12", "growth": "8.73% (active)"},
      {"smiles": "COc1cc2c(cc1OCc1ccccc1)C(CC(C)C)=[N+](C)CC2", "growth": "2.12% (active)"},
      {"smiles": "C[CH2][Pb]([CH2]C)([CH2]C)[O]C(=O)COC", "growth": "-49.3% (active)"},
      {"smiles": "COc1ccc(Nc2ccc([N+](=O)[O-])cc2[N+](=O)[O-])cc1CN(CCCl)CCCl", "growth": "10.1% (inactive)"},
      {"smiles": "CCCCN(CCCC)CC(O)c1ccccc1", "note": "(stereo not drawn)", "growth": "116% (inactive)"},
      {"smiles": "N#CCc1ccc(CC#N)cc1", "growth": "100% (inactive)"},
      {"smiles": "COC(=O)[C@@H](C)C[C@H](Cc1ccccc1)NC(=O)c1csc([C@@H](C[C@H](C(C)C)N(C)C(=O)[C@@H](NC(=O)CN(C)C)C2CC2)OC(C)=O)n1", "growth": "-0.222% (active)"},
      {"smiles": "ClCCN(CCCl)c1ccc(C=NCCc2c[nH]c3ccccc23)cc1", "growth": "-16.7% (active)"},
      {"smiles": "COC[C@@H]1C[C@@]2(C)[C@@H](CC[C@@H]3[C@@H]2CC[C@@]2(C)[C@H]3CC[C@]2(C)O)CC1=O", "growth": "99% (inactive)"},
      {"smiles": "NC(=O)CNc1ccc([As]=[As]c2ccc(NCC(N)=O)cc2)cc1", "note": "(stereo not drawn)", "growth": "-6.99% (active)"},
      {"smiles": "O=C1C2C(C(=O)[N]1[Hg][c]1ccccc1)C1(Cl)C(Cl)=C(Cl)C2(Cl)C1(Cl)Cl", "note": "(stereo not drawn)", "growth": "-72.7% (active)"},
      {"smiles": "C[C@]12CCc3sc(Nc4ccc(OC(F)(F)F)cc4)nc3C1=CC[C@@H]1[C@@H]2CC[C@]2(C)C(=O)CC[C@@H]12", "growth": "69.1% (inactive)"},
      {"smiles": "CCCCOc1ccc(C(N)Cc2ccccc2)cc1", "note": "(stereo not drawn)", "growth": "76.2% (inactive)"},
      {"smiles": "COC(=O)[C@@H](NC(=O)c1cn(CCC2CCCCC2)c2ccccc12)C(C)(C)C", "growth": "82.3% (inactive)"},
      {"smiles": "CC(=O)Nc1ccc(NC(=O)c2ccc([As](O)O)cc2)cc1", "growth": "92.5% (inactive)"},
      {"smiles": "CC1=C2C(=O)[C@H]3[C@@H](CC=C4C[C@@H](O)CC[C@@]43C)[C@@H]2CC[C@]12O[C@@H]1C[C@H](C)CN[C@H]1[C@H]2C", "growth": "85.6% (inactive)"},
      {"smiles": "CCOc1cc(C=C(C#N)C#N)cc(Br)c1O", "growth": "119% (inactive)"},
      {"smiles": "ClC1OC(Cl)(Cl)C(Cl)(Cl)OC1(Cl)Cl", "note": "(stereo not drawn)", "growth": "105% (inactive)"},
      {"smiles": "CC(C)(C)[Si](C)(C)OC1[C@@H](O[Si](C)(C)C(C)(C)C)[C@@H](CNC(=O)NC(=O)CF)O[C@H]1n1cnc2c(NC(=O)Nc3ccccc3)ncnc21", "note": "(stereo partly drawn)", "growth": "90.5% (inactive)"},
      {"smiles": "COC(=O)[C@@H](C)C[C@H](Cc1ccccc1)NC(=O)c1csc([C@@H](C[C@H](C(C)C)N(C)C(=O)[C@@H](NC(=O)[C@H]2CCCCN2C)C(C(F)(F)F)C(F)(F)F)OC(C)=O)n1", "growth": "51.7% (inactive)"},
      {"smiles": "COC(=O)[C@@H](C)C[C@H](Cc1ccccc1)NC(=O)c1csc([C@@H](C[C@H](C(C)C)N(C)C(=O)[C@@H](NC(=O)[C@H]2CCCCN2C)C2CCCCC2)OC(C)=O)n1", "growth": "-8.49% (active)"},
      {"smiles": "O=C1C=CC(=O)C2C1C1(Cl)C(Cl)=C(Cl)C2(Cl)C1(Cl)Cl", "note": "(stereo not drawn)", "growth": "5.2% (active)"},
      {"smiles": "O=S(=O)(F)c1ccc(Cl)cc1", "growth": "121% (inactive)"},
      {"smiles": "CC/C(=C(\\c1ccc(OCCN2CCOCC2)cc1)c1ccc(OC(=O)Cc2ccccc2)cc1)c1ccc(Cl)cc1", "growth": "104% (inactive)"},
      {"smiles": "COc1cccc(C=NC(Cc2cnc[nH]2)C(=O)O)c1O", "note": "(stereo not drawn)", "growth": "55.4% (inactive)"},
      {"smiles": "CC(=O)O[C@@H]1CC[C@]2(C)[C@H]3CC[C@]4(C)C(=O)CC[C@H]4[C@@H]3C[C@@H]3SC(N)=N[C@@]32C1", "growth": "29.6% (inactive)"},
      {"smiles": "N#Cc1c(-n2c(Br)c(Br)c3cc(Br)ccc32)[nH]c2c(Br)cc(Br)cc12", "growth": "-16.3% (active)"},
      {"smiles": "O=c1[nH]c2ccccc2n1C1CCN(CCCC(c2ccc(F)cc2)c2ccc(F)cc2)CC1", "growth": "33% (inactive)"},
      {"smiles": "CCC(C)/C=C(C)/C=C/C(=O)c1c(O)c(-c2ccc(O)cc2)c[nH]c1=O", "note": "(stereo not drawn)", "growth": "30.3% (inactive)"},
      {"smiles": "O=C1CC2(CC3(Cl)C(Cl)=C(Cl)C2(Cl)C3(Cl)Cl)C(=O)O1", "note": "(stereo not drawn)", "growth": "105% (inactive)"},
      {"smiles": "N#CC1c2ccccc2C=CN1C(=O)c1ccc(N(CCCl)CCCl)cc1", "note": "(stereo not drawn)", "growth": "79.7% (inactive)"}
    ]}
  ]
}
